AMA1 RON2 block = disrupts binding of P. falciparum AMA1 to RON2; 0.2% of 360,000 active; Potency, µM (top dose mostly 58.2 µM), for inactives: at the top dose activity change, negative = inhibition, usual class: inhibitors; AlphaScreen AMA1-biotinylated RON2 peptide binding; AID 720542; active means well fitted inhibition curve with a large enough effect; inconclusive means small, poorly fitted or top-dose-only effect; inactive means no such curve, though single readings can be large or run the other way;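 further: potency means the concentration at half of the fitted maximal effect; 0% = vehicle wells and -100% = peptide control; nearly all actives have a fitted effect of over 45% in size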
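AMA1 (3D7) with his tag at 25 nM final met compounds first, then biotinylated RON2 peptide at 25 nM; detection used donor plus acceptor beads, 10 µg/mL apiece, read by AlphaScreen after 30 min at room temperature.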
Marburg entry inh = Marburg virus entry inhibition; AID 540276; Potency, µM (highest dose often 37.8 µM), for inactives: at the highest dose activity change, negative = inhibition, usual class: inhibitors; 1.8% of 300,000 active; Marburg virus pseudotyped entry inhibition, cell reporter; calls by dose curve; tested in HEK293 cells; further: potency means the concentration at half of the fitted maximal effect; on the % scale 0 is the no-effect control and ±100 the full control effect
Shiga toxin inh = blocks Shiga toxin action in Vero cells; Vero cells, Shiga toxin protein synthesis inhibition reporter; 9.2% of 290,000 active; inhibition, % at 38.7 µM; in the data active means inhibition mostly above about 28%, no sharp cut-off; inactive means mostly below about 43%; further: 0% is about no effect
Lassa entry inh = Lassa virus entry inhibition; Lassa virus pseudotype entry inhibition, cell reporter; Potency, µM (highest dose often 37.9 µM), for inactives: top-dose activity change, negative = inhibition, hits mostly inhibitors; 1.2% of 300,000 active; AID 540256; calls by dose curve; tested in HEK293 cells; further: potency means the concentration at half of the fitted maximal effect; on the % scale 0 is the no-effect control and ±100 the full control effect; nearly all actives have a fitted effect of over 50% in size
CHX counter = counter-screen for Shiga toxin inhibitors: cycloheximide protein synthesis inhibition. max response, %. 12% of 300,000 active. AID 2314. cell reporter, cycloheximide protein synthesis inhibition counterscreen; in the data active means max response mostly above about 13%, no sharp cut-off; inactive means mostly below about 14%; further: read at 38.3 µM for the half of the compounds with a filed dose; 0% is about no effect
Active calls of the source: *; ? = inconclusive; . = no result given; + = active, no number; [ ] = another dose, or the depositor's remark. The full list was thinned out, with hits kept by preference.

SMILES | AMA1 RON2 block | Marburg entry inh | Shiga toxin inh | Lassa entry inh | CHX counter
O=C(/C=C/c1ccccc1[N+](=O)[O-])N1CCc2ccccc2C1 | 6% | -4%[46.1 µM] | 22 | 2%[46.1 µM] | 21*
COc1ccc(NC(=S)N2CCc3ccccc3C2)cc1OC | -10% | . | 49* | . | 10
C(#Cc1ccccc1)CN1CCOCC1 | 21% | 18%[46.1 µM] | 96* | . | 31*
CCCCNC(=S)N/N=C/c1cc(C)ccc1C | -7% | -17% | -4 | ? | -2
Cc1cc2oc(C(=O)NCC(c3ccco3)N3CCCC3)c(C)c2cc1C (stereo not given) | -10% | . | . | . | .
Cc1ccc(C(=O)Nc2ccc3c(c2)CCC3)cc1 | -6% | ? | 5 | 16µM* | 24
CCOC(=O)C(Cc1ccccc1)C(=O)Nc1cccc2ccccc12 (stereo not given) | -4% | ? | 1 | -19% | 11
CC1(C(=O)N2CCN(Cc3ccccc3Cl)CC2)CC1(Cl)Cl (stereo not given) | -2% | . | 120* | . | 20*
CC(C)N1CCC(NC(=O)Nc2ccc3c(c2)OCO3)CC1 | 0% | 2%[46.1 µM] | 28 | 21% | 29*
O=C(CS(=O)(=O)c1ccccc1)Nc1nc(-c2ccc(F)cc2)cs1 | -2% | . | 32 | . | 8
COc1cc(/C=N/N(C)C)cc(Br)c1O | 6% | -1%[46.1 µM] | 18 | 20%[46.1 µM] | 10
CC(C)c1ccc(NC(=O)c2cc3c(s2)-c2ccccc2SC3)cc1 | . | -10%[46.1 µM] | . | -9%[46.1 µM] | .
COc1ccc(OCCN2C(=O)c3ccccc3C2=O)cc1 | 15% | 2%[46.1 µM] | 90* | 29% | 29*
O=C(CSc1ccccc1)Nc1ccc(N2CCOCC2)c(F)c1 | -2% | . | 120* | . | 57*
COc1cc(C2Nc3ccccc3C(=O)N2c2ccc(Cl)cc2)c(Cl)cc1OCC(=O)O (stereo not given) | 5% | ? | 71* | 29% | 54*
COc1ccccc1N1CCN(C(=O)c2cc(-c3ccccc3)on2)CC1 | -2% | 13%[46.1 µM] | 15 | 2%[46.1 µM] | -1
COc1nccc(-c2ccc(F)cc2)c1C#N | 7% | 7%[46.1 µM] | -5 | 4% | 13
O=[N+]([O-])c1ccc(O)c(/C=N/n2c(CO)nc3ccccc32)c1 | 9% | . | -2 | . | -3
S=C(Nc1ccccc1Cl)Nc1ccc(Cl)cc1Cl | 1% | 0% | 10 | 3% | 1
COc1cccc(N2CCN(CC(=O)Nc3nnc(-c4ccccc4)s3)CC2)c1 | -30% | ? | 1 | 0.79µM* | -2
CN(CCc1ccccc1)C(=O)c1ccc(NC(=O)Cc2ccc([N+](=O)[O-])cc2)cc1 | -6% | . | . | . | .
COc1ccc(N=C2S/C(=C\c3ccc(Cl)c([N+](=O)[O-])c3)C(=O)N2CCN(C)C)cc1 | 14µM* | . | 21 | . | -2
Cc1c(/C=N/NC(=O)c2cccs2)c2ccccc2n1Cc1ccccc1Cl | 1% | 2.9µM* | 30* | 4.1µM* | 23*
COCCNc1cc(C)nc2cc(-c3ccc(C)cc3)nn12 | 5% | -14%[46.1 µM] | 100 | . | 15*
COc1cccc2c(=O)c(C(=O)NCCc3ccccc3)c[nH]c12 | 8% | . | . | . | .
SMILES | AMA1 RON2 block | Marburg entry inh | Shiga toxin inh | Lassa entry inh | CHX counter
FC(F)(F)c1ccccc1NC(=S)N1CCCC1 | -14% | 10%[46.1 µM] | -2 | ? | 9
Cc1ccsc1-c1nc(CN(C)C(C2CC2)C2CC2)c(C)o1 | 1% | 8.9µM* | -6 | -8%[46.1 µM] | -3
COC(=O)[C@]12CCCCC=C1N(Cc1ccccc1)C(=O)[C@H](CC(=O)NCCC(C)C)C2 | -3% | . | . | . | .
Cc1cc(NC(=O)NC(=O)c2ccccc2NC(=O)C(C)N)ccc1Oc1ncc(Br)cn1 (stereo not given) | 53% | ? | . | ? | .
COc1ccc(C(=O)C(C)OC(=O)C2CC3CCCC(C2)C3=O)cc1 (stereo not given) | 9% | . | . | . | .
O=[N+]([O-])c1nn(-c2ccccc2)n(O)c1=NC1CCN(Cc2ccccc2)CC1 | -18% | ? | 9 | ? | -2
CN(Cc1ccccc1)c1oc(COc2ccccc2F)nc1C#N | ? | . | 89* | . | 25
COc1ccc(CNC(=O)C/C(C)=N/NC(=O)Cc2ccc(OC)cc2)cc1 | 25% | 5% | -5 | -12% | -1
Cc1ccc(C(=O)COC(=O)c2ccc(O)cc2)cc1 | -21% | ? | 94* | ? | 33*
Cc1cc(N2CCOCC2)nc2ccc(NC(=O)CCC(=O)N3CCN(c4ccc(F)cc4)CC3)cc12 | 0% | 2%[46.1 µM] | 25 | -23%[46.1 µM] | 4
CC(=O)Nc1ccc(N/C=C/C(=O)c2ccc(C)cc2)cc1 | 8% | . | 55* | . | 27*
O=S(=O)(Nc1nc2ccccc2nc1N1CCc2ccccc2C1)c1ccc(Br)cc1 | -3% | ? | 33* | ? | 44*
